Screens as filed in PubChem.
TRb-SRC2 inh – qHTS for Inhibitors of the Interaction of Thyroid Hormone Receptor and Steroid Receptor Coregulator 2; Potency, µM (series often up to 106 µM), most hits filed as inhibitors; TRbeta-SRC2 peptide binding, fluorescence polarization; receptor liganded with 1 µM T3; 280,000 tested, 0.065% active; Thyroid hormone receptor beta (Homo sapiens), P10828; AID 1469, 2008; further: nearly all actives have a fitted effect of over 50% in size
Target sequence (P10828 whole entry, looked up): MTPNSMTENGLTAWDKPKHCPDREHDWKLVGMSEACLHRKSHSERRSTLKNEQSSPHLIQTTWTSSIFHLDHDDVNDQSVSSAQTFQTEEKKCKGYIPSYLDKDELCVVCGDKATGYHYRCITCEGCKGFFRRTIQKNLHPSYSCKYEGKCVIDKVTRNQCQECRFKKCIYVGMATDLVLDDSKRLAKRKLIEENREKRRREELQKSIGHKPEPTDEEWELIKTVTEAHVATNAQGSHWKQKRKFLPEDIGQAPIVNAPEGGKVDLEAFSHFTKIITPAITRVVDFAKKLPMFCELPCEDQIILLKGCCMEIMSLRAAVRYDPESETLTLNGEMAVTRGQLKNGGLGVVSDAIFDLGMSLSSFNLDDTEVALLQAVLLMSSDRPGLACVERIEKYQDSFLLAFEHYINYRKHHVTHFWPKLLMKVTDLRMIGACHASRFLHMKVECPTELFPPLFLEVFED
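A fluorescence polarization screen tested compounds at multiple concentrations against complex formation between 0.6 uM TRb ligand-binding domain and 20 nM Texas Red SRC2 peptide, with 1 uM T3 present; readout after 5 hr.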
ERG-DNA inh – qHTS for Small Molecule Inhibitors of the ERG Ets/DNA interaction | Transcriptional regulator ERG (Homo sapiens), P11308 | fluorescence polarization, His-ERG Ets domain / labelled DNA | Potency, µM (titrated, usually from 76.9 µM), usual class: inhibitors | 370,000 tested, 0.028% active; active means well fitted inhibition curve with a large enough effect in the polarisation, with a control signal flat; inconclusive means small, poorly fitted or top-dose-only effect, or effect the other way, or a change in a side signal; inactive means no such curve, though single readings can be large or run the other way; the % refers to the polarisation;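 further: polarization taken with two DNA probes labelled with fluorescein and Texas red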
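His-tagged ERG Ets domain (1 uM in the protein solution; 300mM KCl, 50mM Tris-HCl, 1mM EDTA, 1mM DTT, pH 7.5) received compound, then a probe mix of 5 nM fluorescein-DNA and 100nM Texas-615-DNA. Fluorescence polarization was read for both dyes.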
CBFb RUNX1 block – qHTS Assay for Compounds Blocking the Interaction Between CBF-beta and RUNX1 for the Treatment of Acute Myeloid Leukemia; AlphaScreen CBFb-His/RUNX1-biotin binding, biochemical; Potency, µM (highest dose often 59.8 µM), usual class: inhibitors; 230,000 tested, under 10 active; AID 1477, 2009
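His-tagged CBF-beta and biotinylated RUNX1 (30 nM each) were premixed 20 min at room temperature, exposed to compound for 15 min, then given nickel-chelate and streptavidin AlphaScreen beads (50 ng each). After 90 min, AlphaScreen signal was read.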
TexasRed fluor – Total Fluorescence Counterscreen for Inhibitors of the Interaction of Thyroid Hormone Receptor and Steroid Receptor Coregulator 2; 280,000 tested, 0.29% active; Potency, µM (top dose mostly 106 µM); TRb/SRC2 Texas Red total fluorescence interference; AID 1479, 2009; active means well fitted curve in either direction with a large enough effect; inconclusive means small, poorly fitted or top-dose-only effect
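Flags fluorescent or light-absorbing compounds by total fluorescence, S + 2P, at 555 nm excitation and 632 nm emission. Mixture: 20 nM Texas Red SRC2 peptide, 0.6 uM human TRb LBD, 1 uM T3, 5% DMSO; compound exposure 5 h at ambient temperature.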
GoLoco inh red – qHTS Assay for Inhibitors of RGS12 GoLoco Motif Activity (Red Fluorophore); Guanine nucleotide-binding protein G(i) subunit alpha-1 (Homo sapiens), P63096; Gai1:RGS12 GoLoco peptide FP, rhodamine, 10 min; Potency, µM (series often up to 61.6 µM), most hits filed as inhibitors; 230,000 tested, 0.44% active; active means well fitted inhibition curve with a large enough effect, not every such curve was filed as active; inactive means no such curve, though single readings can be large or run the other way; further: nearly all actives have a fitted effect of over 30% in size
Large screens that a line does not name were inactive; ! = not confirmed by another sample; [ ] = dose if it differs, or a comment. This is one part of a sample in which hits are shown more often than they occur. Unless noted, the call rests on the fitted dose curve; in most records, active means well fitted curve in the direction sought with a large enough effect; inconclusive means small, poorly fitted or top-dose-only effect, or another doubt; inactive means no such curve, though single readings can be large; an effect the other way counts as inactive or inconclusive.

CCOc1ccc(NC(=O)N2CCN(c3nnc(C)c4c(C)n(-c5ccccc5)nc34)CC2)cc1	TexasRed fluor 0.0005µM[quencher] (no result: CBFb RUNX1 block, GoLoco inh red)
CCOc1nc(-c2ccc(C)cc2)ccc1-c1noc(-c2ccccc2F)n1	none (no result: CBFb RUNX1 block, GoLoco inh red)
N[C@@H](CCCCNC(=O)CCCC[C@@H]1SC[C@H]2NC(=O)N[C@H]12)C(=O)O	CBFb RUNX1 block 0.4µM (no result: ERG-DNA inh, GoLoco inh red)
OCC1O[C@H](O)C(Cl)C(O)C1O (some centres undefined)	none (no result: ERG-DNA inh)
COc1ccc(NS(=O)(=O)c2cc(NC(=O)c3ccco3)ccc2N2CCCCC2)cc1	GoLoco inh red 8.9µM
NC(=S)COc1ccccc1	GoLoco inh red 22µM
Nc1nc(NCCO)nc(N2CCCCCC2)c1[N+](=O)[O-]	none (no result: TRb-SRC2 inh, CBFb RUNX1 block, TexasRed fluor, GoLoco inh red)
CC(C)(C)C1CCC(OC(=O)C[N+]2(C)CCCCC2)CC1 (centres undefined)	GoLoco inh red 8.9µM
COc1ccc(-c2ccc(-c3noc(-c4ccco4)n3)c(OC)n2)cc1	none
C[N+]1(C2CCC3CCCC2C3O)CCCC1 (centres undefined)	GoLoco inh red 2.8µM
COc1cc(/C=C2\C(=O)N(c3ccc(NC(C)=O)cc3)N=C2c2ccccc2)ccc1O	none
O=C(Nc1ccc(F)c(Cl)c1)N1CC=C(c2c[nH]c3ccccc23)CC1	none (no result: CBFb RUNX1 block, GoLoco inh red)
Cc1ccc(N(C)C(=O)CC(C)S(=O)(=O)c2ccc3c(c2)NC(=O)CO3)cc1 (centres undefined)	TexasRed fluor 13µM[quencher] (no result: CBFb RUNX1 block, GoLoco inh red)
CCn1c(=O)c2cc(C(=O)Nc3cc(OC)c(OC)c(OC)c3)sc2c2ccccc21	none (no result: CBFb RUNX1 block, GoLoco inh red)
CCOC(=O)Cc1ccc(NC(=O)N2CCC(CN3CCCCCC3)CC2)cc1	none (no result: CBFb RUNX1 block, GoLoco inh red)
OCC1OC([S-])[C@H](O)C(O)C1O.[Au+] (some centres undefined)	TRb-SRC2 inh inconclusive, TexasRed fluor 13µM[quencher] (no result: ERG-DNA inh)
CCOC(=O)/C(C(=O)Nc1ccccc1Cl)=C1/NC(C)(C)Cc2ccccc21	none
Cc1ccsc1C=Nc1ccc(O)cc1	TRb-SRC2 inh 32µM, CBFb RUNX1 block inconclusive
COC(=O)c1ccc(NC(=O)N2CCN(c3nnc(C)c4c(C)n(-c5ccccc5)nc34)CC2)cc1	none (no result: CBFb RUNX1 block, GoLoco inh red)
Cc1cc(NC(=O)N2CCC(CN3CCOCC3)CC2)ccc1Br	TexasRed fluor 79µM[quencher] (no result: CBFb RUNX1 block, GoLoco inh red)
CC(=O)Nc1ccc(-c2ccccc2)s1	GoLoco inh red 18µM
Cc1cc2ccccc2n1CCNC(=O)c1ccc(Br)cc1	none (no result: CBFb RUNX1 block, GoLoco inh red)
COc1cc2c(cc1OC)C(NNC(=O)c1ccc(Br)o1)=NC(C)(C)C2	none (no result: TRb-SRC2 inh, CBFb RUNX1 block, TexasRed fluor, GoLoco inh red)
CCOC(=O)/C(C)=C1\NC(C)(C)Cc2ccccc21	GoLoco inh red 28µM
CC(C)(C)C1CCC(OC(=O)C[N+]2(C)CCCC2)CC1 (centres undefined)	GoLoco inh red 7.1µM
COc1ccc(NS(=O)(=O)c2cc(NC(=O)C3CC3)ccc2N2CCCCC2)cc1	none
COC(=O)c1ccc(C2C=C(c3ccc(Cl)cc3)Nc3nc4ccccc4n32)cc1 (centres undefined)	TexasRed fluor 0.14µM[quencher] (no result: CBFb RUNX1 block, GoLoco inh red)
CCCCCCCCCCCCN	none (no result: ERG-DNA inh, CBFb RUNX1 block, GoLoco inh red)
CN(C)CCOCCN(C)C	none (no result: ERG-DNA inh, CBFb RUNX1 block, GoLoco inh red)
Cc1cc2ccccc2n1CCNC(=O)c1ccc(Br)o1	ERG-DNA inh 32µM, CBFb RUNX1 block inconclusive, GoLoco inh red 22µM
O=C(Nc1ccc(Br)cc1)N1CCC(CN2CCCC2)CC1	TRb-SRC2 inh inconclusive, TexasRed fluor 45µM[quencher] (no result: CBFb RUNX1 block, GoLoco inh red)
Cc1cccc(N2CCN(S(=O)(=O)c3ccc4c(c3)CC(=O)N4C)CC2)c1C	TexasRed fluor 22µM[quencher] (no result: CBFb RUNX1 block, GoLoco inh red)
NC(=O)COc1ccccc1	none
COc1ccc(C)c2sc(NC(=O)c3ccc(S(=O)(=O)N(C)C)cc3)nc12	none (no result: CBFb RUNX1 block, GoLoco inh red)
COc1cc(O)c2c(=O)c(O)c(-c3ccc(O)c(O)c3)oc2c1	TexasRed fluor 50µM[quencher] (no result: ERG-DNA inh)
O=C(Nc1cccc(Cl)c1)OCCOC(=O)Nc1cccc(Cl)c1	none (no result: TRb-SRC2 inh, CBFb RUNX1 block, TexasRed fluor, GoLoco inh red)
COc1ccc(N(CC(=O)N/N=C/c2cccnc2)S(=O)(=O)c2ccc(C)cc2)cc1OC	none (no result: TRb-SRC2 inh, CBFb RUNX1 block, TexasRed fluor, GoLoco inh red)
Cc1ccc(CNC(=O)CC(C)S(=O)(=O)c2ccc3c(c2)NC(=O)CO3)cc1 (centres undefined)	none (no result: TRb-SRC2 inh, CBFb RUNX1 block, TexasRed fluor, GoLoco inh red)
Cc1onc(-c2ccccc2Cl)c1C(=O)NCCn1c(C)cc2ccccc21	ERG-DNA inh 32µM (no result: TRb-SRC2 inh, CBFb RUNX1 block, TexasRed fluor, GoLoco inh red)
CCOC(=O)N1CCN(Cc2nc3cc(NC(C)=O)ccc3n2C(C)C)CC1	none (no result: CBFb RUNX1 block, GoLoco inh red)
COc1ccc2cc(C(C)C(=O)O)ccc2c1 (centres undefined)	GoLoco inh red 28µM!
O=C(O)CCCCCNc1ccc2nsnc2c1[N+](=O)[O-]	TexasRed fluor 35µM[quencher]
CCCCOCC(C)O (centres undefined)	none (no result: ERG-DNA inh, CBFb RUNX1 block, GoLoco inh red)
CC(C)(O)C1Cc2cc(/C=C/C(=O)O)c(O)cc2O1 (centres undefined)	GoLoco inh red 28µM
Cc1ccc(CN(Cc2ccco2)C(=O)COc2ccc(Cl)cc2Cl)cc1	TRb-SRC2 inh inconclusive, TexasRed fluor 0.032µM[quencher] (no result: CBFb RUNX1 block, GoLoco inh red)
CCN(c1ccc(OC)cc1)S(=O)(=O)c1nnc(NC(=O)c2ccc(C)cc2)s1	none (no result: TRb-SRC2 inh, CBFb RUNX1 block, TexasRed fluor, GoLoco inh red)
COC(=O)c1ccc(NC(=O)C(C)Sc2nc(=O)cc(N)n2CCc2ccccc2)cc1 (centres undefined)	TexasRed fluor 18µM[quencher] (no result: CBFb RUNX1 block, GoLoco inh red)
Cc1cc(O)c(-c2cc(O)c(C)cc2O)cc1O	GoLoco inh red 0.32µM!
COC(=O)c1ccc(Cn2c(C)cc(C)[n+]2C)o1	GoLoco inh red 18µM
O=C(NCCc1ccccc1)c1ccc2c(c1)N(Cc1c(F)cccc1Cl)C(=O)CS2	none (no result: CBFb RUNX1 block, GoLoco inh red)
CCC(C)OC(=O)N1CCCCC1CCO (centres undefined)	none (no result: ERG-DNA inh, CBFb RUNX1 block, GoLoco inh red)
